# Several values for one entry are separate records, joined by “and”; a condition that tells them apart may be missing. Equal entries are not always repeated. Inconclusive results are not listed. A number with no mark means an inactive call. Activity calls are given as the source filed them. The call rests on the fitted dose curve.
# Assay: p53 small molecule agonists, cell-based qHTS assay with rat liver microsomes: qHTS cell viability counter screen (AID 1963580); further: nearly all actives have a fitted effect of over 45% in size
# Settings: p53RE-bla HCT-116 + rat microsomes, ATP viability, 16 h; series mostly up to 66 µM; activity change, negative = cytotoxicity: at the top concentration
# Description: National Center for Advancing Translational Sciences [NCATS]
# Division of Preclinical Innovation [DPI]
# U.S. Environmental Protection Agency [EPA]
# National Institutes of Environmental Health Sciences [NIEHS]
# National Toxicology Program [NTP]
# U.S. Food and Drug Administration [FDA]
# p53, a tumor suppressor protein, is activated following cellular insult, including DNA damage and other cellular stresses. The activation of p53 regulates cell fate by inducing DNA repair, cell cycle arrest, apoptosis, or cellular senescence. The activation of p53, therefore, is a good indicator of DNA damage and other cellular stresses. The CellSensor p53RE-bla HCT-116 cell line contains a stably integrated beta-lactamase reporter gene under control of the p53 response elements. The activation of the reporter gene under culture conditions can be detected by fluorescence intensity. This cell line was used to screen the Tox21 10K compound library in the condition of presence of rat liver microsomes and to identify agonists that activate the p53 signaling pathway after in vitro metabolic activation (Ooka et al., Archive of Toxicology 96:1975-1987, 2022). The cytotoxicity of the Tox21 compound library against the p53 RE-bla HCT-116 cell line was tested in parallel by measuring the intra cellular ATP content in the same wells.
# Tox21 Assay Protocol Summary:
# The p53RE-bla cells were dispensed at 4,000cells/3ul/well in 1536-well black-clear bottom plates. After the assay plates were incubated at 37 C, 5% CO2 incubator for 5 hours, 23 nL of compounds dissolved in DMSO, positive controls or DMSO only was transferred to the assay plate. Following compound addition, 3 uL of rat liver microsomes (Molecular Toxicology, Boone, NC) at final concentration of 0.5 mg/mL and 1uL of B-Nicotinamide adenine dinucleotide 2'-phosphate (NADPH) at final concentration of 0.5 mg/mL were transferred to the assay plate. The plates were incubated at 37 C for 16 hours. 1 uL of LiveBLAzer detection mixture was added to each well and the plates were incubated at room temperature in the dark for 2 h. Fluorescence intensity at 460 and 530 nm emission and 405 nm excitation were measured by an Envision plate reader. For cell viability readout that measures cytotoxicity, 4 ul/well of CellTiter-Glo reagent was added into the assay plates using a Flying Reagent Dispenser. After 30 min incubation at room temperature, the luminescence intensity in the plates was measured using a ViewLux plate reader.
# On the % scale 0 is the no-effect control and ±100 the full control effect; potency means the concentration at half of the fitted maximal effect.
SMILES,"activity change, negative = cytotoxicity",Potency
Cc1ccccc1OCC1CO1 (stereo not given),3.34%,
CCC(C(=O)NC(N)=O)c1ccccc1 (stereo not given),-9.61%,
O=[N+]([O-])c1ccc2c(c1)Cc1ccccc1-2,,inactive
CO[Si](OC)(OC)c1ccccc1,6.21%,
C[Si](C)(C)O[Si](C)(C)O[Si](C)(C)C,-9.14%,
O=C(O)c1ccco1,2.55%,
CC1=CCC(C(C)C)=CC1,-10.4%,
CCC/C=C/CO,-1.55%,
CC(C)c1ccc(C=O)cc1,0.496%,
CCOc1ccc(Cc2nccc3cc(OCC)c(OCC)cc23)cc1OCC,-14.5% [at 30.3 µM],
CC(C)CC(C)(N)C#N (stereo not given),0.922%,
CC1(C)O[C@H]2CC(=O)OC[C@]23[C@H]2CC[C@@]4(C)[C@H](c5ccoc5)OC(=O)[C@H]5O[C@]54[C@]2(C)C(=O)C[C@@H]13,0.331% [at 30.3 µM],
OCCC(F)(F)C(F)(F)C(F)(F)C(F)(F)C(F)(F)C(F)(F)F,0.957%,
Oc1ccc2c(c1)OC[C@@H](N1CCC(O)(c3ccc(F)cc3)CC1)[C@H]2O,3.95% [at 30.3 µM],
C=C(C)[C@H]1CC=C(C)C(=O)C1,,inactive
FC(F)(F)c1ccccc1,0.17%,
COC(=O)Nc1ccc(Cl)c(Cl)c1,0.581%,
CC(C)OC(C)C,-9.94%,
O=C(O)[C@@H](O)[C@H](O)[C@H](O)[C@@H](O)C(=O)O,-4% [at 30.3 µM],
Cc1ccccc1OCC(O)CO (stereo not given),-15.1% [at 30.3 µM],

SMILES,"activity change, negative = cytotoxicity",Potency
Cc1cc(N)n(-c2ccccc2)n1,-5.74%,
CCCO[Si](OCCC)(OCCC)OCCC,-4.44%,
Cc1ncc(CO)c(CN)c1O,-0.617% [at 30.3 µM],
CCCCCCCCCCCCCC[P+](CCCC)(CCCC)CCCC,,45.5 µM (active) and 40.8 µM (active)
COC(C)(C)CCO,13.9%,
N#Cc1cc(NC(=O)C(=O)O)c(Cl)c(NC(=O)C(=O)O)c1,-7.64% [at 30.3 µM],
C1=COCCC1,-3.79%,
C=CC(C)CCC=C(C)C (stereo not given),4.35%,
C=CCc1cc(OC)c(O)c(C(=O)NCCO)c1,1.22% [at 30.3 µM],
CC(=O)Nc1ncc([N+](=O)[O-])s1,9.23% [at 30.3 µM],
CCCCCC(=O)O[C@]1(C(C)=O)CC[C@H]2[C@@H]3CCC4=CC(=O)CC[C@]4(C)[C@H]3CC[C@@]21C,-18.7% [at 30.3 µM],
CCN(CC)CCNC(=O)c1ccc(NC(C)=O)cc1,-9.05% [at 30.3 µM],
O=C1CC2CC1C1CCCC21 (stereo not given),0.335%,
Oc1cccc2ccccc12,2.47%,
CC(C)c1ccc2c(C(C)C)cc(C(C)C)c(S(=O)(=O)O)c2c1,-9.59%,
CC(CO)CO,0.26%,
COC(=O)CC(C(C)=O)C(=O)OC (stereo not given),0.875%,
CC(=O)NCc1c(I)c(NC(C)=O)c(I)c(C(=O)O)c1I,-1.82% [at 30.3 µM],
O=C(O[C@@H]1Cc2c(O)cc(O)cc2O[C@@H]1c1cc(O)c(O)c(O)c1)c1cc(O)c(O)c(O)c1,1.23%,
CC1=C(C=O)C(C)(C)CC=C1,-1.42%,

# — PubChem BioAssay (Tox21)
